# The full ranking holds about 33,000 sequences; the median of “E-score (-0.5 to 0.5)” is about -0.041, and the highest 2% start at about 0.37. What follows is part of a selection rich in the highest values, with near analogues and random picks from the rest.
# Molecular target: T1, Ecm22 (UniProt Q05958)
# T1 sequence: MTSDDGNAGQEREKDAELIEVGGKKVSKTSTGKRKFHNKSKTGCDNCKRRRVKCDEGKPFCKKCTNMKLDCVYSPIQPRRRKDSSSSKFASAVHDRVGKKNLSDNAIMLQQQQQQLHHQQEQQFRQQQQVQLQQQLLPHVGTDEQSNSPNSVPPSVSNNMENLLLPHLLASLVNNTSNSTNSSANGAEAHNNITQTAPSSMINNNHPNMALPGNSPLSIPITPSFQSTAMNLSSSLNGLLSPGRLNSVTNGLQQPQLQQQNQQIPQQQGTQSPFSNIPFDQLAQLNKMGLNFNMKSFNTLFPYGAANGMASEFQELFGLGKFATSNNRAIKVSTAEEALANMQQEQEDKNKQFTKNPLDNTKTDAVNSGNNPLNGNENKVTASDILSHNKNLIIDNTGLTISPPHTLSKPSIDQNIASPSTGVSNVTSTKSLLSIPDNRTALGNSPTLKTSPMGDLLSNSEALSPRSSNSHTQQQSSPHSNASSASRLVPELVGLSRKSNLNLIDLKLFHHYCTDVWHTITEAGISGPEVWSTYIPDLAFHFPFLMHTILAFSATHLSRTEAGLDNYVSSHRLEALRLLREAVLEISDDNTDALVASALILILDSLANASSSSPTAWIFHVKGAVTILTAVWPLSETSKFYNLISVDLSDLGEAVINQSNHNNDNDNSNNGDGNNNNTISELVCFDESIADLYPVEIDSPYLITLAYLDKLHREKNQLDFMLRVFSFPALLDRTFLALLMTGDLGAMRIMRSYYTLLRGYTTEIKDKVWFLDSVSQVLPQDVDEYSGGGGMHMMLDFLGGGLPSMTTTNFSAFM
# Experiment: PBM E-score (8-mer binding enrichment) (E-score (-0.5 to 0.5)); higher = stronger / more preferred TF binding
# Details: protein concentration: 200 nM; construct: GST-full length
# Procedure: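 Universal 'all 10-mer' protein binding microarrays (Agilent AMADID 015681) probed with GST-tagged S. cerevisiae TFs (full-length or DBD) made by in vitro transcription/translation (PURExpress), about 100-200 nM. Bound TF was detected with fluorescent anti-GST. Each ungapped 8-mer (which stands for itself and its reverse complement) is scored by the PBM enrichment score (E-score), a modified Wilcoxon-Mann-Whitney statistic from -0.5 to +0.5, computed with the Universal PBM Analysis Suite. Scale: above 0.35 generally sequence-specific binding.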
row,Sequence,PBM E-score
1,AACGCATT,0.0189
2,AGTTTAGC,-0.19
3,AGACGAAA,0.194
4,ATTTACGG,0.31
5,ATGCGTCA,0.0653
6,CGATCTAA,0.0461
7,GAACGAGC,0.483
8,CCCTGGAC,-0.193
9,AATCTGTG,-0.0802
10,AAGATCAA,-0.0315
11,GTCGCTTA,0.37
12,ATCATCTC,0.0439
13,ACGAACAC,0.318
14,CTGTATAA,0.0431
15,CATAAACA,-0.0236
16,ATACGGTG,0.388
17,AACTGCAA,-0.138
18,GTCGTTAA,0.427
19,CCGTACTA,0.341
20,GAATTGTC,-0.0741
21,AGTTCCAC,0.0665
22,ACGAGCAG,0.383
23,CCGCTATC,0.0478
24,AGACGGCC,-0.223
25,ACGACAGT,0.382

row,Sequence,PBM E-score
1,CCGACAAA,0.0481
2,ACCGATAA,0.116
3,ACGCAGAT,0.194
4,AAAGACGC,-0.118
5,CCTGTGTA,0.00294
6,CTACCAAG,-0.23
7,ACGTTTCA,0.107
8,GAAACAAA,-0.0214
9,AGACGGTG,-0.132
10,AACGAAGC,0.437
11,AATACGAT,0.384
12,CTGTACGC,0.314
13,AACGAACA,0.409
14,CGTTCGGA,0.274
15,AACGTATC,0.127
16,TAAACGCA,0.292
17,ATTCGTAA,0.405
18,AATAAACT,-0.0489
19,CAATCGTA,0.389
20,CCGAGGGA,-0.0341
21,CTACTGCA,-0.158
22,ACGCGGGA,0.062
23,ACGTTTAC,0.304
24,CCGTCTTA,-0.174
25,AGTATAGA,0.16

row,Sequence,PBM E-score
1,ATCGTTAA,0.403
2,ACGATGCT,0.283
3,CAGGCCTA,-0.218
4,CAACGAGA,0.378
5,ACGACGCA,0.412
6,TCACGAAA,-0.00573
7,CACCCCCG,-0.2
8,CGTCTAAC,-0.0542
9,CCGCTTAA,0.291
10,AACGAGCC,0.442
11,CAGATGGA,0.0554
12,ACATCGTA,0.423
13,GCGAAATA,0.0791
14,CTCGGTTA,0.383
15,GGACGATA,-0.213
16,AGTCGCTC,0.177
17,ATTAACGG,0.226
18,CTGCAGGA,-0.245
19,CAAAAGGG,-0.181
20,ATTCGTTG,0.277
21,CAACGATA,0.263
22,ATTCGTTA,0.309
23,GAACGGGA,0.327
24,CGCATACG,0.385
25,CCGACCGA,0.203

row,Sequence,PBM E-score
1,ATCTCGTA,0.466
2,AACATCCG,0.158
3,AAGTACGA,0.448
4,CGCTAAGA,0.149
5,GCACGACC,-0.219
6,AATCGTTG,0.165
7,TAATACGA,0.437
8,CGACCTCG,0.183
9,ACTACGAA,0.25
10,CCGGACCA,0.0404
11,CGCAACAA,0.0504
12,AGTAGGCC,0.00266
13,CCCCCTGC,-0.162
14,AAAGCTCT,-0.258
15,AAAACGTA,0.164
16,AGTGGAGA,-0.128
17,CTCGTAGA,0.376
18,CAAATGCC,-0.27
19,AAACGACT,0.437
20,ATCCCAGC,-0.0508
21,CTTAACGC,-0.0209
22,ACCGTAGA,0.0719
23,GCACGAAA,0.103
24,GGGGCTAC,-0.0133
25,AAGAGTAT,-0.113

row,Sequence,PBM E-score
1,GCGTTCCA,0.141
2,GGCGATGA,-0.00497
3,AACGAAAC,0.389
4,AGTTCCTC,-0.117
5,GTGACAGA,-0.0918
6,ACGCCAGG,0.0457
7,AGGTCGTG,-0.13
8,AGTACAGC,-0.113
9,CCACTCGC,0.184
10,TACCACGA,0.0887
11,GTTTACTA,0.182
12,AACGAACC,0.408
13,AGACGGGG,-0.0581
14,CCACCGGG,-0.108
15,CCGACGGC,0.129
16,GTAACGAC,0.289
17,CGTAATGC,0.162
18,AGGAGGTG,-0.298
19,CACCCCAG,-0.0849
20,ATCGACGA,-0.00044
21,CATTTAGC,0.0683
22,AATTTGCT,-0.0782
23,ACACGAGT,0.24
24,AGACAAAG,0.0946
25,GCCGTTGA,-0.138

row,Sequence,PBM E-score
1,TCTGCTAA,-0.086
2,ACTCGTGC,0.0518
3,GGTACAGA,-0.0866
4,CTACGAGA,0.385
5,ACCGACCG,0.278
6,CGTACAAA,0.412
7,AAATGCGC,-0.0587
8,CTTTCGGA,0.0148
9,AGCGGTGC,0.0264
10,ATATCGTG,0.147
11,AAGGAACT,-0.0399
12,ACGAACGT,0.307
13,AGTCGAAC,0.0504
14,ACCAGCTA,-0.0229
15,ATGGAACC,-0.0738
16,AGTGTCCG,0.0467
17,GCTACCTA,-0.156
18,ACGCTGCA,-0.0508
19,ATGAGAGG,-0.151
20,ACGTACCC,0.295
21,AACGAGGC,0.434
22,CCCGACCC,0.092
23,AGGTCGTA,0.458
24,CGTACTAG,0.342
25,GGAACGTA,0.353

row,Sequence,PBM E-score
1,AGGTCAGA,-0.204
2,AACGATCT,0.381
3,ACGGCACT,0.0515
4,GTTTACAA,0.19
5,CAGCTGCA,-0.385
6,ACCATTTG,-0.0622
7,CTCTCGTA,0.457
8,AAACGATT,0.42
9,CCGTCGTA,0.471
10,ACCGCAGC,-0.0492
11,GTCGCATA,0.369
12,CTACGGTC,0.0518
13,ATCGTAAA,0.436
14,GGTTTATA,0.152
15,AAAACGAT,0.257
16,CCCGGTAC,0.078
17,AGACGAGC,0.211
18,AATCGTAA,0.333
19,CACGTAGA,-0.0914
20,CCGTAACA,0.2
21,ACACGATG,0.17
22,CAGTACGA,0.423
23,CCTGTACG,0.4
24,CCCCAGCA,-0.237
25,ACAAACGC,0.174

row,Sequence,PBM E-score
1,AGCCTCTC,-0.117
2,CATCCCCC,-0.207
3,ACCCCCGG,-0.189
4,TGTACACA,0.0209
5,GTCTCGAA,-0.00716
6,ACCAATGA,-0.061
7,TCACGAGA,0.0348
8,ATGACGGC,-0.236
9,ATCGTTCC,0.478
10,CGTATGGC,0.4
11,CTTCGGCC,-0.151
12,CGCGTAGA,0.107
13,GTAAACAA,0.279
14,CCGGGTAC,0.291
15,AGTCGTAC,0.46
16,TCTCTTCA,-0.0952
17,GATACTTA,-0.131
18,AAGGGCTG,-0.377
19,CTGCGAAG,-0.0466
20,ACGACGGG,0.393
21,CTGCGAGC,0.0428
22,ATCGCATA,0.289
23,CTACGAGC,0.413
24,CAGAGTCA,-0.226
25,ACTGCTAC,0.00971

row,Sequence,PBM E-score
1,CCGGTAAG,0.0008
2,ACGAGATC,0.433
3,TCCTACGA,0.26
4,CACGTAAC,-0.149
5,CCCTCTCC,-0.358
6,CCCGTAAC,0.189
7,TGTGTCAA,-0.0896
8,GAAGTCCC,-0.172
9,CAGGCTTA,-0.245
10,ACCCATTC,-0.0208
11,TCCGAGCA,0.236
12,AAGTACGT,0.171
13,ACACGGTA,0.108
14,GCCTGCGC,-0.272
15,GCACGTAC,0.168
16,CACTGGGG,-0.267
17,AACGATCC,0.307
18,ACATCGTC,0.0184
19,TCGAGCCA,-0.126

# — the supplement of paper PMC3334620
